In PubChem BioAssay (NCATS) one finds Potency and activation data, which are given here for 22 compounds.

Records with an inconclusive call do not appear. A call without a number means that no potency is given here. Activity calls are given as the source filed them. The call rests on the fitted dose curve; in most records, active means well fitted activation curve with a large enough effect; inconclusive means small, poorly fitted or top-dose-only effect; inactive means no such curve, though single readings can be large or run the other way.

The target in the first assay is Rap guanine nucleotide exchange factor 3 (Homo sapiens) (UniProt O95398). Nature of the assay: Confirmatory qHTS for agonist of cAMP-regulated guanine nucleotide exchange factor 3 (EPAC1) (AID 1645881).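 Further: EPAC1 catalysed release of BODIPY-GDP from Rap1B seen as fluorescence loss; nearly all actives have a fitted effect of over 75% in size.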 To be noted: EPAC1 Rap1B BODIPY-GDP exchange fluorescence; series mostly up to 154 µM. (In general: qHTS replaces the single test concentration by a dilution series.)
Chain of Rap guanine nucleotide exchange factor 3 (Homo sapiens) (O95398 whole entry, looked up): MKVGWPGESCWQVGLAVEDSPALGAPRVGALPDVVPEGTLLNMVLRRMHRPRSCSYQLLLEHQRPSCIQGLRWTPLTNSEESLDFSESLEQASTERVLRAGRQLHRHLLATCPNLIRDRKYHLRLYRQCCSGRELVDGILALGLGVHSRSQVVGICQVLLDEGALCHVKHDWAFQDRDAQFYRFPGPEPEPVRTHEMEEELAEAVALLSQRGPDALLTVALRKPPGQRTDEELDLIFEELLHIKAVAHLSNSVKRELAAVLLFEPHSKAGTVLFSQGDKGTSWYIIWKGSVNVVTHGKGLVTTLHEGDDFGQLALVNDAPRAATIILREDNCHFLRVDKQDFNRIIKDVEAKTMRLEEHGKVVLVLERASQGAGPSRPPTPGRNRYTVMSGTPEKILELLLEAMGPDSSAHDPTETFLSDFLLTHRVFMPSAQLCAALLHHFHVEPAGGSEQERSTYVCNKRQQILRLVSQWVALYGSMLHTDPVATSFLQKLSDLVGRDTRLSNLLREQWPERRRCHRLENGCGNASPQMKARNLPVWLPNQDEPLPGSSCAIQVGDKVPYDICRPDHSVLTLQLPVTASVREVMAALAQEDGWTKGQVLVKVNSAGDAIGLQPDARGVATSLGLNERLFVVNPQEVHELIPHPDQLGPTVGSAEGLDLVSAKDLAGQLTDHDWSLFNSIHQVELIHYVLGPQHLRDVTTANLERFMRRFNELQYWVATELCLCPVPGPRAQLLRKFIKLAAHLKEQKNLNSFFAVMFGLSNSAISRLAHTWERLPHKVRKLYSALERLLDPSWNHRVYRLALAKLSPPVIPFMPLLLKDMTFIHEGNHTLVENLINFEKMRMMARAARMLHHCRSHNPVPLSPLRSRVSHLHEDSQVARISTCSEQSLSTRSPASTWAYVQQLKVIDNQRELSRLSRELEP
As for `CCOC(=O)[C@]12Cc3ccsc3[C@H]1N(Cc1ccccc1)C(=O)c1ccccc12`, the Potency result was “inactive”.

With `CCOC(=O)[C@]12Cc3ccccc3[C@H]1N(C1CCCCC1)C(=O)c1cc(OC)ccc12`, the Potency result is “inactive”.

For `Nc1c(C(=O)Nc2ccc(Br)cc2F)sc2nc3c(cc12)N1CCC3CC1`, the Potency result is “inactive”.

Turning to `Cc1c2cnn(CC(=O)N3CCC4(CC3)OCCO4)c(=O)c2c(C)n1Cc1ccc(F)cc1`, the Potency result is “inactive”.

For `COc1cccc(-n2c(/C=C/c3ccc(O)c(O)c3)nc3ccccc3c2=O)c1`, the Potency result is “inactive”.

With `O=C1NCN(c2ccccc2)C12CCN(C(c1cc3ccccc3o1)c1nnnn1C1CCCC1)CC2` (stereo not drawn), the Potency entry is “inactive”.

On to `CN(C)CC(C(=O)Cc1ccccc1)c1ccccc1` (stereo not drawn), for which the Potency entry was “inactive”.

As for `CCOC(=O)[C@]12Cc3cc(Cl)ccc3[C@H]1N(C1CCCCC1)C(=O)c1ccccc12`, the Potency result was “inactive”.

As to `CCN1C(=O)C(=C/C=C/c2ccco2)C(=O)N(CC)C1=S`, the Potency entry was “inactive”.

For `Cc1ccc(N2C(=O)NC(=O)/C(=C\C=C\c3ccco3)C2=O)cc1`, the Potency result is “inactive”.

Consider `CCCSc1nc2ccccc2c(=O)n1-c1ccccc1OC`, for which the Potency result was “inactive”.

As to `CCCCn1c(NS(=O)(=O)c2ccc(C)cc2)c(C(=O)OCC)c2nc3ccccc3nc21`, the Potency entry was “inactive”.

Regarding `O=C1NC(=O)N(c2cccc(Cl)c2)C(=O)/C1=C\c1ccc(Sc2nc3ccccc3[nH]2)o1`, the Potency entry was “inactive”.

Take `O=C1NC(=O)N(Cc2ccccc2)C(=O)/C1=C/C=C/c1ccco1`: the Potency entry was “inactive”.

Regarding `N#CC(C#N)=NNc1ccc(S(N)(=O)=O)cc1`, the Potency entry was “inactive”.

`CCOC(=O)[C@]12Cc3cc(OC)ccc3[C@H]1N(Cc1ccccc1)C(=O)c1cc(F)c(F)cc12`: the Potency entry is “inactive”.

`CCOC(=O)[C@]12Cc3ccc(C)cc3[C@H]1N(C1CCCCC1)C(=O)c1cc(OC)ccc12`: the Potency entry is “inactive”.

Consider `Cc1ccc(N2C(=O)NC(=O)/C(=C\c3cc(C)n(-c4sc5c(c4C#N)CCCC5)c3C)C2=O)cc1`, for which the Potency result was “inactive”.

As for `CCOC(=O)[C@]12Cc3cc(C)ccc3[C@H]1N(C1CCCCC1)C(=O)c1ccccc12`, the Potency result was “inactive”.

Take `CCCNC(=O)N1[C@H]2CC[C@@H]1C(C(=O)OC)=C(c1ccc(F)cc1OCc1ccccc1)C2`: the Potency result is “inactive”.

Consider `CCOC(=O)[C@]12Cc3cc(N(C)C)ccc3[C@H]1N(Cc1ccccc1)C(=O)c1ccccc12`, for which the Potency entry was “inactive”.

Consider `COc1ccc(C(SCC(NC(=O)OCc2ccccc2)C(=O)O)c2ccc(OC)cc2)cc1` (stereo not drawn), for which the Potency entry was “inactive”.

The target in another assay is Rap guanine nucleotide exchange factor 4 (Homo sapiens) (UniProt Q8WZA2). The experiment in a line: Confirmatory qHTS for agonist of cAMP-regulated guanine nucleotide exchange factor 4 (EPAC2) (AID 1645884).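 Further: nucleotide exchange releases bodipy-GDP from Rap1 and this lowers its fluorescence; nearly all actives have a fitted effect of over 65% in size.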 To be noted: EPAC2 GEF activity, Rap1B-BODIPY-GDP fluorescence; series mostly up to 154 µM.
Chain of Rap guanine nucleotide exchange factor 4 (Homo sapiens) (Q8WZA2 whole entry, looked up): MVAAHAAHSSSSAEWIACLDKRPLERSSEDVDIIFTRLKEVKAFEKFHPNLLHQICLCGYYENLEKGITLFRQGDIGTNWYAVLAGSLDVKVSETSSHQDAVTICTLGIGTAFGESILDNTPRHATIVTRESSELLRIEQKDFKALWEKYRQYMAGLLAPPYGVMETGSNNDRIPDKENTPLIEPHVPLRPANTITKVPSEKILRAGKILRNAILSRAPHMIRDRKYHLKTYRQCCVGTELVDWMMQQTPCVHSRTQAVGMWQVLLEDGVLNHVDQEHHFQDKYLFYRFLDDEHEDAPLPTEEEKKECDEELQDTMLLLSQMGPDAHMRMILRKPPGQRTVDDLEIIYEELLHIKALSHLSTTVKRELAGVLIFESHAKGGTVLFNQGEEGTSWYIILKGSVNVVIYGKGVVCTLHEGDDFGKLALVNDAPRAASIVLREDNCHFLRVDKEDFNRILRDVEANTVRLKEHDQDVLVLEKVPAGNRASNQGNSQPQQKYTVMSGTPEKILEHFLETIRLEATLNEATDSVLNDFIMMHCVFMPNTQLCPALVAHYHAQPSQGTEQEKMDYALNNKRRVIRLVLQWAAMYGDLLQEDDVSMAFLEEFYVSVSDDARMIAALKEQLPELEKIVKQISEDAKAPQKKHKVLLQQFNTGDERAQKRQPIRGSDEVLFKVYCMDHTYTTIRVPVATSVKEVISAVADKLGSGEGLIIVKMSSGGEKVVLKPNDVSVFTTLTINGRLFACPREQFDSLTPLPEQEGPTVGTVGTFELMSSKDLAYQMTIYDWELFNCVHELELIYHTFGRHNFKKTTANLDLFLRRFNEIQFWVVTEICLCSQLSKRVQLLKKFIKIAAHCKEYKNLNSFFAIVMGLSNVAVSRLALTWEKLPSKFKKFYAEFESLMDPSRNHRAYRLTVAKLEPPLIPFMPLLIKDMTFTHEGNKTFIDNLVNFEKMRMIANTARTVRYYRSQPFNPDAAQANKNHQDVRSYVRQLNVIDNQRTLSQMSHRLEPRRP
On to `CCOC(=O)[C@]12Cc3ccsc3[C@H]1N(Cc1ccccc1)C(=O)c1ccccc12`, for which the Potency entry is “inactive”.

For `CCOC(=O)[C@]12Cc3ccccc3[C@H]1N(C1CCCCC1)C(=O)c1cc(OC)ccc12`, the Potency entry is “inactive”.

Regarding `Nc1c(C(=O)Nc2ccc(Br)cc2F)sc2nc3c(cc12)N1CCC3CC1`, the Potency entry was “inactive”.

`Cc1c2cnn(CC(=O)N3CCC4(CC3)OCCO4)c(=O)c2c(C)n1Cc1ccc(F)cc1`: the Potency result was “inactive”.

With `COc1cccc(-n2c(/C=C/c3ccc(O)c(O)c3)nc3ccccc3c2=O)c1`, the activation was 9.04% [at 17.1 µM, percent relative to cAMP agonist control] (inactive).

In the case of `O=C1NCN(c2ccccc2)C12CCN(C(c1cc3ccccc3o1)c1nnnn1C1CCCC1)CC2` (stereo not drawn), the activation was 13.1% [at 17.1 µM, percent relative to cAMP agonist control] (inactive).

As for `CN(C)CC(C(=O)Cc1ccccc1)c1ccccc1` (stereo not drawn), the Potency entry is “inactive”.

Consider `CCOC(=O)[C@]12Cc3cc(Cl)ccc3[C@H]1N(C1CCCCC1)C(=O)c1ccccc12`, for which the Potency result is “inactive”.

For the compound `CCN1C(=O)C(=C/C=C/c2ccco2)C(=O)N(CC)C1=S`, the Potency result was “inactive”.

As to `Cc1ccc(N2C(=O)NC(=O)/C(=C\C=C\c3ccco3)C2=O)cc1`, the Potency entry is “inactive”.

As to `CCCSc1nc2ccccc2c(=O)n1-c1ccccc1OC`, the Potency result was “inactive”.

`CCCCn1c(NS(=O)(=O)c2ccc(C)cc2)c(C(=O)OCC)c2nc3ccccc3nc21`: the Potency result is “inactive”.

`O=C1NC(=O)N(c2cccc(Cl)c2)C(=O)/C1=C\c1ccc(Sc2nc3ccccc3[nH]2)o1`: the activation was 5.77% [at 17.1 µM, percent relative to cAMP agonist control] (inactive).

In the case of `O=C1NC(=O)N(Cc2ccccc2)C(=O)/C1=C/C=C/c1ccco1`, the activation was 4.26% [at 17.1 µM, percent relative to cAMP agonist control] (inactive).

As for `N#CC(C#N)=NNc1ccc(S(N)(=O)=O)cc1`, the activation is 3.48% [at 17.1 µM, percent relative to cAMP agonist control] (inactive).

For the compound `CCOC(=O)[C@]12Cc3cc(OC)ccc3[C@H]1N(Cc1ccccc1)C(=O)c1cc(F)c(F)cc12`, the Potency entry is “inactive”.

As to `CCOC(=O)[C@]12Cc3ccc(C)cc3[C@H]1N(C1CCCCC1)C(=O)c1cc(OC)ccc12`, the Potency entry was “inactive”.

Turning to `Cc1ccc(N2C(=O)NC(=O)/C(=C\c3cc(C)n(-c4sc5c(c4C#N)CCCC5)c3C)C2=O)cc1`, the Potency result was “inactive”.

In the case of `CCOC(=O)[C@]12Cc3cc(C)ccc3[C@H]1N(C1CCCCC1)C(=O)c1ccccc12`, the activation was 4.83% [at 17.1 µM, percent relative to cAMP agonist control] (inactive).

In the case of `CCCNC(=O)N1[C@H]2CC[C@@H]1C(C(=O)OC)=C(c1ccc(F)cc1OCc1ccccc1)C2`, the Potency result is “inactive”.

In the case of `COc1ccc(C(SCC(NC(=O)OCc2ccccc2)C(=O)O)c2ccc(OC)cc2)cc1` (stereo not drawn), the Potency result was “inactive”.
